This note sets out measurements from PubChem BioAssay (NCATS).

Assay [1] in a line: NFAT Signaling Pathway (AID 444).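 Further: carbachol stimulus at about its EC50 of 1 µM final; on the % scale 0 is the no-effect control and ±100 the full control effect.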 The settings on record: Jurkat NFAT-bla M1, carbachol, beta-lactamase ratio, 5 h; at 17.2 µM (top of the series) unless noted. Summed up:
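Jurkat cells carrying an NFAT-driven β-lactamase reporter and co-transfected muscarinic M1 receptor were treated with compound plus carbachol (1 uM final, an EC50 level) for 5 h at 37 °C. CCF4 loading followed for 1 h at RT; 460/530 nm ratio gave %activity.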

The nature of assay [2]: Stat Signaling Pathway (AID 446).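 Further: ME-180 cervical cancer cells given 40 pM IL-6 alongside compound; SIE-controlled beta-lactamase reporter measured as 460/530 nm FRET emission ratio; on the % scale 0 is the no-effect control and ±100 the full control effect.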 Summed up:
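Normalization used AC90 stimulation (300 pM IL-6) and AC90 inhibition (125 nM pan-JAK inhibitor at 40 pM IL-6). The underlying signal is SIE-driven beta-lactamase in ME-180 cells after 5 h IL-6 exposure with compound.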

Assay [3] deals with Glucocorticoid receptor (Homo sapiens) (UniProt P04150). The assay is described as follows: GR-GFP Redistribution (AID 450;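 active means compounds whose dose series gives a full or clear partial fitted curve of increased nuclear translocation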; further: potency means the concentration at half of the fitted maximal effect). The settings on record: U2OS GR-GFP nuclear translocation, laser cytometry, 2 h.
Assay [4] has the same target. Put plainly: GR-EFC Redistribution (AID 451; calls by dose curve; further: potency means the concentration at half of the fitted maximal effect). The settings on record: CHO-K1 GR-EFC translocation, beta-gal luminescence, 2 h. Summed up: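 CHO-K1 cells stably expressing nuclear-localized β-gal enzyme acceptor and GR fused C-terminally to the enzyme donor fragment; ligand-driven nuclear translocation restores β-gal by complementation. Compounds titrated up to 46 uM final, 2 h at 37 °C; luminescence read.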

The target in assay [5] is Mitogen-activated protein kinase 10 (Mus musculus) (UniProt Q61831). Put plainly: JNK3 AlphaScreen Assay (AID 530).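 Further: kinase came from lysate of stimulated human HepG2 cells; signal reports phosphorylation of biotinylated GST-cJun 1-79 at Ser73 with 10 µM ATP; on the % scale 0 is the no-effect control and ±100 the full control effect.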 Summed up: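 Biotinylated GST-cJun(1-79) served as substrate for JNK3 in HepG2 lysates stimulated with IL-1beta and TNF-alpha. ATP was 10 uM final, pH 7.6. Ser73 phosphorylation was quantified by AlphaScreen (680 nm excitation).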
Background: Bead proximity is the source of the signal in Alpha formats.

The target of assay [6] is 3',5'-cyclic-AMP phosphodiesterase 4B (Homo sapiens) (UniProt Q07343). Put plainly: qHTS Assay for Inhibitors of PDE-IV (AID 607; active means well fitted activation curve with a large enough effect in the main read-out, with a control signal flat, not every such curve was filed as active; further: % of control where 0% means no effect). An outline of the steps:
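HEK293 ACTOne cells with CNG channel (1000/well), endogenous PDE4; membrane potential dye, compounds up to 22.9 uM final. Fluorescence Ex 535/Em 590; RO 20-1724 (100 uM final) as reference.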
In general terms: Quantitative high-throughput screening tests each substance at several concentrations.

Assay [7] can be described thus: Cell Viability - MRC5 (AID 434; calls by dose curve;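 further: potency means the concentration at half of the fitted maximal effect; cells exposed to compound for 40 hours at 37 °C; potency reflects cytotoxicity seen as loss of intracellular ATP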). The settings on record: MRC5 lung fibroblast viability, qHTS. An outline of the steps:
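Decrease in intracellular ATP, quantified by luciferase light output, reflects compound toxicity toward MRC5 cells exposed for 40 hr in complete culture medium. Concentration-response curves, scaled between DMSO and 100 uM tamoxifen, gave AC50 values.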

A short description of assay [8]: Cellular Toxicity (caspase-3) Renal Proximal Tubule (AID 667; active means well fitted curve in the direction sought with a large enough effect; an effect the other way counts as inactive or inconclusive;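 further: cells exposed to compound for 16 hours at 37 °C before detection; 0% = DMSO basal and 100% = 10 µM staurosporine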). Particulars: renal proximal tubule cells; at 91.7 µM (top of the series) unless noted. Summed up: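 AC50 derived by standard Hill fit of concentration-response data, normalized between DMSO basal and 10 uM staurosporine as 100% stimulation. Cells: primary rat kidney proximal tubule, 16 h treatment at 37 °C.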

The target of assay [9] is Cytochrome P450 3A4 (Homo sapiens) (UniProt P08684). The assay is described as follows: qHTS Assay for Activators of Cytochrome P450 3A4 (AID 885; active means well fitted curve in the direction sought with a large enough effect; an effect the other way counts as inactive or inconclusive; further: nearly all actives have a fitted effect of over 65% in size). Summed up: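 Human CYP3A4 dealkylates Luciferin-PPXE to luciferin, which luciferase detection converts to light. Substrate was at its KM (25uM), buffer 200mM KPO4, reaction 60 min at RT.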
Assay [10] is described as follows: MultiTox-Fluor Cytotoxicity Assay - LYMP1-002 - Live Cells (AID 955; active means well fitted curve in the direction sought with a large enough effect; an effect the other way counts as inactive or inconclusive; further: on the % scale 0 is the no-effect control and ±100 the full control effect). Summed up: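 In this qHTS viability format, lymphoblastoid cells (LYMP1-002, human) received compound for 16 hr at 37 C. Fluorogenic GF-AFC cleavage by viable cells was detected at 405/510 nm after 1 h at room temperature.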
Assay [11] in a line: MultiTox-Fluor Cytotoxicity Assay - LYMP1-003 - Live Cells (AID 962; active means well fitted curve in the direction sought with a large enough effect; an effect the other way counts as inactive or inconclusive;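 further: 0% = DMSO only and full loss = 92 µM tetraoctylammonium bromide; cytotoxic hits lower the live-cell protease signal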). Summed up:
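Human lymphoblastoid line LYMP1-003 in complete culture medium, treated 16 hr with titrated compounds. Viable cells quantified via cell-permeant GF-AFC substrate fluorescence; AC50 derived by Hill fitting.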

Assay [12] is described as follows: Cell Viability - LYMP2-008 (AID 980; active means well fitted curve in the direction sought with a large enough effect; an effect the other way counts as inactive or inconclusive; further: potency means the concentration at half of the fitted maximal effect; nearly all actives have a fitted effect of over 60% in size). Summed up: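 Measured: ATP-dependent luminescence, proportional to viable cell number, in human lymphoblastoid cells treated 24 hr with compound in complete culture medium. Values are AC50s from Hill-equation modelling of qHTS titrations.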
In assay [13] the target is Cytochrome P450 3A4 (Homo sapiens) (UniProt P08684). The assay is described as follows: qHTS Assay for Inhibitors and Substrates of Cytochrome P450 3A4 (AID 884; active means well fitted curve in the direction sought with a large enough effect; an effect the other way counts as inactive or inconclusive; further: on the % scale 0 is the no-effect control and ±100 the full control effect; nearly all actives have a fitted effect of over 50% in size). An outline of the steps:
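Luminescent readout of luciferin produced by CYP3A4 (20 nM) dealkylation of Luciferin-PPXE, 25 uM (its KM). NADPH-driven reaction ran 60 min at RT after 10 min compound preincubation; data scaled to 57 uM ketoconazole as 100% inhibition.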

Assay [14] in a line: qHTS assay for small molecule agonists of the antioxidant response element (ARE) signaling pathway measured by Nrf2-dependant transcriptional activity - cell viability counter screen (AID 720653; active means well fitted curve in the direction sought with a large enough effect in the repeat runs; an effect the other way counts as inactive or inconclusive; further: on the % scale 0 is the no-effect control and ±100 the full control effect). The settings on record: ARE-bla HepG2 viability, CellTiter-Glo ATP luminescence, 16 h; max response: hits give low values. An outline of the steps:
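ARE-bla HepG2 cells (2,000/well) rested 5 hrs at 37C/5% CO2, then exposed to compounds in DMSO for 16 hrs. Viability was read in the same wells as intracellular ATP by luminescence, 30 min at room temperature after reagent addition.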

Assay [15] addresses Cytochrome P450 2C9 (Homo sapiens) (UniProt P11712). Put plainly: qHTS Assay for Inhibitors and Substrates of Cytochrome P450 2C9 (AID 883; active means well fitted curve in the direction sought with a large enough effect; an effect the other way counts as inactive or inconclusive; further: on the % scale 0 is the no-effect control and ±100 the full control effect; nearly all actives have a fitted effect of over 60% in size). An outline of the steps:
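Human CYP2C9 (10nM) hydroxylated Luciferin-H (100uM, at its KM) to luciferin in 25mM KPO4. Compound was preincubated 10 min at 37C, then NADPH regeneration started a 60 min reaction at 37C. Luminescence was read after detection reagent, normalized to 57uM sulphaphenazole.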

Assay [16] deals with Cytochrome P450 2D6 (Homo sapiens) (UniProt P10635). The assay is described as follows: qHTS Assay for Inhibitors and Substrates of Cytochrome P450 2D6 (AID 891; active means well fitted curve in the direction sought with a large enough effect; an effect the other way counts as inactive or inconclusive;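 further: luciferin methyl ether substrate demethylated by CYP2D6 with NADPH regeneration; on the % scale 0 is the no-effect control and ±100 the full control effect; nearly all actives have a fitted effect of over 60% in size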). An outline of the steps:
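Luminescent read-out of luciferin formed by 5 nM human CYP2D6 demethylating 30 uM Luciferin-ME EGE (Km level) over 60 min at room temperature after NADPH regeneration addition. Data normalized to full inhibition by 1.43 uM quinidine.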

The target of assay [17] is Cytochrome P450 2C19 (Homo sapiens) (UniProt P33261). The assay is described as follows: qHTS Assay for Inhibitors and Substrates of Cytochrome P450 2C19 (AID 899; active means well fitted curve in the direction sought with a large enough effect; an effect the other way counts as inactive or inconclusive; further: on the % scale 0 is the no-effect control and ±100 the full control effect; nearly all actives have a fitted effect of over 60% in size). Summed up: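 Human CYP2C19 (5nM) with Luciferin-H EGE at 10uM (its KM) in 50mM KPO4 was preincubated with compound for 10 min at 37C. NADPH regeneration started a 60 min 37C reaction. Luciferin was read by luminescence, normalized to 57uM ketoconazole.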

Each structure is given as a SMILES string. A number with no mark means an inactive call. Records with an inconclusive call do not appear. Activity calls are given as the source filed them. Unless noted, the call rests on the fitted dose curve; in most records, active means well fitted curve in either direction with a large enough effect (not every such curve was filed as active); inconclusive means small, poorly fitted or top-dose-only effect, or another doubt; inactive means flat fitted curve, though single readings scatter.

Chain of Glucocorticoid receptor (Homo sapiens) (P04150 whole entry, looked up, the tested form may be a part): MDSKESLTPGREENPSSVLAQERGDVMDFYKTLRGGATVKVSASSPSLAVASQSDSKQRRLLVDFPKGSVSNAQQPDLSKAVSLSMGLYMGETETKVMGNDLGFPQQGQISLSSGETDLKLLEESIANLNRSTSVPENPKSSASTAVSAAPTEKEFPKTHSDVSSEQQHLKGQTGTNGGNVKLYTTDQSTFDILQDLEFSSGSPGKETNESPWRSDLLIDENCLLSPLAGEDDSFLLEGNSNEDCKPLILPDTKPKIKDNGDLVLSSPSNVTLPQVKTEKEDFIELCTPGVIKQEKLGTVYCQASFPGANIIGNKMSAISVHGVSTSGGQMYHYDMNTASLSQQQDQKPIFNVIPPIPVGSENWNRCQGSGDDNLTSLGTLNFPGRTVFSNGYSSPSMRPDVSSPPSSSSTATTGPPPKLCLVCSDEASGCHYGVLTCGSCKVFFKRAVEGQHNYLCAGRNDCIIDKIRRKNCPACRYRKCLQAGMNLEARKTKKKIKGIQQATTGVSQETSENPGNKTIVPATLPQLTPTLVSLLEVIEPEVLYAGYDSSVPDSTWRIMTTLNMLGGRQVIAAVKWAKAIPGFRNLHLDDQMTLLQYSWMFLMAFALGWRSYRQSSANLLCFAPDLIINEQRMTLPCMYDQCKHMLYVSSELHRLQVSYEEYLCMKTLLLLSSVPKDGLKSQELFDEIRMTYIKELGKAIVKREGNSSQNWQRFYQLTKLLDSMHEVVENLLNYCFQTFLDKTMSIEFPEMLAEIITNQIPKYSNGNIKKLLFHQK
Chain of 3',5'-cyclic-AMP phosphodiesterase 4B (Homo sapiens) (Q07343 whole entry, looked up): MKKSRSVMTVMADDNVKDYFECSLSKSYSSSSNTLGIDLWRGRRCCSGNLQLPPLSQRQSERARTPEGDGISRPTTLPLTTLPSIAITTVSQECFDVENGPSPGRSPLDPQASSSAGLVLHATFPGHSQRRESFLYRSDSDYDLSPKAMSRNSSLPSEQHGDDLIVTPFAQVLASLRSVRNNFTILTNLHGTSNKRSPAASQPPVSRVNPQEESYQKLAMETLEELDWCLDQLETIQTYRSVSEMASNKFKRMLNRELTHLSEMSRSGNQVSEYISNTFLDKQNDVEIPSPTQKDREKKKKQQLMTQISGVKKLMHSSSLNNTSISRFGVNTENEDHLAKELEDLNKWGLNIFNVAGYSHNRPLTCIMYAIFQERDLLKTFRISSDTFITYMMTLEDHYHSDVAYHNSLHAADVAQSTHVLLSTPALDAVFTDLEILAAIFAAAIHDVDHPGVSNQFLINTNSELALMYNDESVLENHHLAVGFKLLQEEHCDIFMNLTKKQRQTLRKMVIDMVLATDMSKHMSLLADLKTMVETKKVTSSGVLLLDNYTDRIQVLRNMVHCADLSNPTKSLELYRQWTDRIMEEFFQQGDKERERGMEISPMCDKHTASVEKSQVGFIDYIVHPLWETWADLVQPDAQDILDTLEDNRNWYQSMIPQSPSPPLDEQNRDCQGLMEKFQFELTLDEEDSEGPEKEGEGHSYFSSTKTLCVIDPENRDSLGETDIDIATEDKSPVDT
Chain of Cytochrome P450 3A4 (Homo sapiens) (P08684 whole entry, looked up): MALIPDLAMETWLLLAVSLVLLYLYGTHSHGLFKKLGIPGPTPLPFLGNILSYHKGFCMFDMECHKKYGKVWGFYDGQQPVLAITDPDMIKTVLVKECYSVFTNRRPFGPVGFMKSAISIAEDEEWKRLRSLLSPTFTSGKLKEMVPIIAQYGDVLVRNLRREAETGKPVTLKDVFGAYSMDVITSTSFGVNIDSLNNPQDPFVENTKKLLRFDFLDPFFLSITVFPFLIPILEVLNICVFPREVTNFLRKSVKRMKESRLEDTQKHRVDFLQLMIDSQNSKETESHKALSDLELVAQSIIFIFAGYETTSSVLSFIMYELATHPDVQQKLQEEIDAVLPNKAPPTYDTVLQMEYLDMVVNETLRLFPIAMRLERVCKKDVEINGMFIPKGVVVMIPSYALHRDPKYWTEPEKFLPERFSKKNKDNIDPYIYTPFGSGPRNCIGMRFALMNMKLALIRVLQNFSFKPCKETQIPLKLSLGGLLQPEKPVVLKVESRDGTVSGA
Chain of Cytochrome P450 2C9 (Homo sapiens) (P11712 whole entry, looked up): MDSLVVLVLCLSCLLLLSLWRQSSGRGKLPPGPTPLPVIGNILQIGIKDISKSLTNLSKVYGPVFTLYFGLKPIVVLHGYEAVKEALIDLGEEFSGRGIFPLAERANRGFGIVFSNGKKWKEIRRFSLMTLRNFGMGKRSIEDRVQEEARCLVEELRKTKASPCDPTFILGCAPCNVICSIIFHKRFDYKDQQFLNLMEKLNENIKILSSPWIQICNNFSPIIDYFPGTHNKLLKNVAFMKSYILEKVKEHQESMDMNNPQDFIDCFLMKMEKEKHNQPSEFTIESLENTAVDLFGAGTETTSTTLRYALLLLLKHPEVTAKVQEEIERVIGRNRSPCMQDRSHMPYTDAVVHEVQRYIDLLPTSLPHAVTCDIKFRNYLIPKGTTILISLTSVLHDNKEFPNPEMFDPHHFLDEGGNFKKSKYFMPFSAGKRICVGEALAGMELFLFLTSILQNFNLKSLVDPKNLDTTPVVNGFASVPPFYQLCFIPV
Chain of Cytochrome P450 2D6 (Homo sapiens) (P10635 whole entry, looked up): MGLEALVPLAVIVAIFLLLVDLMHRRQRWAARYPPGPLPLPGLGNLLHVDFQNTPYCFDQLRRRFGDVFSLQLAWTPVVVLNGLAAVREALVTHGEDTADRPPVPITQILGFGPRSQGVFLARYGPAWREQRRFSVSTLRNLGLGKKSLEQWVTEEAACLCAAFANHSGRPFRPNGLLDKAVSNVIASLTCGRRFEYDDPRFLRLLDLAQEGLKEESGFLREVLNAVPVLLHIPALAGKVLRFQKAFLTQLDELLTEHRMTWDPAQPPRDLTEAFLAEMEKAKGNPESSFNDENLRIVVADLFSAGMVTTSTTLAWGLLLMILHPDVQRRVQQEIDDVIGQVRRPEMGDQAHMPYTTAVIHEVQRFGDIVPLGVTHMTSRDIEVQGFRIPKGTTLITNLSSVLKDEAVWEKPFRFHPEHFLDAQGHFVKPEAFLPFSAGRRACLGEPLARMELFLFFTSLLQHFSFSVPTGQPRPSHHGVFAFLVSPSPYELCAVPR
Chain of Cytochrome P450 2C19 (Homo sapiens) (P33261 whole entry, looked up): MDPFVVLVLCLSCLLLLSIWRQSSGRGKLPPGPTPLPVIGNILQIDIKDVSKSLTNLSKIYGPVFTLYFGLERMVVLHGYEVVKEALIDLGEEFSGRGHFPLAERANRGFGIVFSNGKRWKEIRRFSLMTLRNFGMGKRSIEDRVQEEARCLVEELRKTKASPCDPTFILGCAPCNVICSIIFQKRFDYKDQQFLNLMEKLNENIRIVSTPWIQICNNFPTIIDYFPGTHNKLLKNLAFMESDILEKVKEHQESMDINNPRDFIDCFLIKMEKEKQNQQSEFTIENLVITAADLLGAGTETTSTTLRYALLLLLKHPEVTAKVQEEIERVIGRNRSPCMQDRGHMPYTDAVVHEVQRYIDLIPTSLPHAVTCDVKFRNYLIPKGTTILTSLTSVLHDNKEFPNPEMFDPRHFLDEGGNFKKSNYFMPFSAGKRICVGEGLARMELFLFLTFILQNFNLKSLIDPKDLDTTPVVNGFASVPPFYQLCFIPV

For `CC1(c2ccccc2)NCCN2C(=O)CSC21` (centres undefined), the activity change, negative = inhibition in assay [1] is -7.83%. In addition, the compound was classed as inactive in assay [2]. Further, in [3], the Potency was > 20.6 µM.

In the case of `CC1=C(C(=O)OC(C)C)[C@]2(C(=O)N(CC(N)=O)c3ccccc32)C(C#N)=C(N)O1`, the activity change, negative = inhibition in [1] is -13.4%. Further, the outcome in assay [2] was inactive. In addition, in assay [3], the Potency is > 20.6 µM.

Take `CCCSP1(=S)NCCCO1` (centres undefined): in assay [1], the activity change, negative = inhibition was 2.72%. Also, in [2], the call was inactive. Further, the Potency in [3] was > 20.6 µM.

Take `NCC1(c2ccc3c(c2)OCCO3)CCCC1`: in assay [1], the activity change, negative = inhibition is -11.3%. For the same compound, the compound was called inactive in assay [2]. Besides, the Potency in assay [3] was > 20.6 µM.

For `CC1(C)[C@@H]2CC[C@]1(C)CN(CCC[N+](C)(C)C)C2`, the values for the activity change, negative = inhibition in assay [1] and in assay [5] were -12.6% [at 7.69 µM] and 0.443% [at 11.4 µM], respectively. Besides, in [4], the Potency is > 9.22 µM. In assay [6], the outcome was inactive.

For the compound `[Cd+2].[Cl-].[Cl-]`, the Potency in assay [7] was > 92 µM; in assay [12], 39.8 µM (active). The caspase-3 activation in assay [8] is -13.6%. Also, the Potency entry in [9], in assay [10] and in assay [11] was “inactive” throughout.

Turning to `O=[N+]([O-])C(Br)Br`, in assay [8], the caspase-3 activation was 2.88%. The Potency result in [13], in assay [10] and in assay [11] was “inactive” in each case. In addition, the Potency in assay [12] is 12.6 µM (active). Besides, the max response in assay [14] is -11.4%.

For the compound `CC(C)[C@@]1(NC(=O)[C@@H]2C=C3c4cccc5[nH]cc(c45)C[C@H]3N(C)C2)O[C@@]2(O)[C@@H]3CCCN3C(=O)[C@H](Cc3ccccc3)N2C1=O`, the activity change, negative = inhibition in assay [1] was -19%. Also, in [2], the compound was called inactive. The Potency in assay [3] was > 20.6 µM.

As for `N[C@]1(C(=O)O)CC[C@@H](C(=O)O)C1`, in assay [1], the activity change, negative = inhibition is 7.68% [at 38 µM]. The outcome in assay [2] and in assay [6] was inactive. Further, the Potency in assay [3] and in assay [4] was > 46 µM each time. Also, the Potency entry in assay [15], in assay [16] and in [17] was “inactive” each time.
